Reference: PubChem BioAssay (NCATS)
Results filed as inconclusive are left out. Active and inactive are the calls of the source. Unless noted, calls follow the shape of the dose curve; as a rule, active = well fitted curve in either direction with a large enough effect (not every such curve was filed as active); inconclusive = small, poorly fitted or top-dose-only effect, or another doubt; inactive = flat fitted curve, though single readings scatter.

Legend:
[1] = AP1 Signaling Pathway (AID 357); settings: ME-180 AP-1-bla reporter, EGF-induced, beta-lactamase ratio, 5 h; at 17.2 µM (top of the series) unless noted; also: % is scaled to controls: 0 for no effect and ±100 for the full control effect
Summary of the method: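 AP-1-bla ME-180 cells with beta-lactamase reporter under AP-1 response element, stimulated with EC50 EGF; compounds titrated, 5 hours at 37 degrees Celsius. CCF4 read at 460/530 nm ratio; positive and negative modulators judged by AC50.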

[2] = NFAT Signaling Pathway (AID 444); settings: Jurkat NFAT-bla M1, carbachol, beta-lactamase ratio, 5 h; at 17.2 µM (top of the series) unless noted;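 also: carbachol stimulus at about its EC50 of 1 µM final; % is scaled to controls: 0 for no effect and ±100 for the full control effect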
Summary of the method: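 Jurkat cells with NFAT-driven β-lactamase reporter and co-expressed M1 receptor, stimulated with carbachol (final 1 uM, ~EC50), compound titration, 5 h at 37 °C. CCF4 loaded 1 h at RT; 460/530 nm ratio gave %activity and AC50.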

[3] = Stat Signaling Pathway (AID 446);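 also: ME-180 cervical cancer cells given 40 pM IL-6 alongside compound; SIE-controlled beta-lactamase reporter measured as 460/530 nm FRET emission ratio; % is scaled to controls: 0 for no effect and ±100 for the full control effect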
Summary of the method: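 Reporter line: ME-180 cervical carcinoma, SIE-beta-lactamase. Treatment: compound with 40 pM IL-6, 5 hrs, 37 C, in low-serum OPTI-MEM with 10 mM HEPES pH 7.3. Detection: 460/530 nm fluorescence.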

[4] = target: Glucocorticoid receptor (Homo sapiens) (UniProt P04150); test: GR-GFP Redistribution (AID 450;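 active = compounds whose dose series gives a full or clear partial fitted curve of increased nuclear translocation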; also: potency is read from the fitted curve at half-maximal effect); settings: U2OS GR-GFP nuclear translocation, laser cytometry, 2 h
Sequence of Glucocorticoid receptor (Homo sapiens) (P04150 whole entry, looked up, the tested form may be a part): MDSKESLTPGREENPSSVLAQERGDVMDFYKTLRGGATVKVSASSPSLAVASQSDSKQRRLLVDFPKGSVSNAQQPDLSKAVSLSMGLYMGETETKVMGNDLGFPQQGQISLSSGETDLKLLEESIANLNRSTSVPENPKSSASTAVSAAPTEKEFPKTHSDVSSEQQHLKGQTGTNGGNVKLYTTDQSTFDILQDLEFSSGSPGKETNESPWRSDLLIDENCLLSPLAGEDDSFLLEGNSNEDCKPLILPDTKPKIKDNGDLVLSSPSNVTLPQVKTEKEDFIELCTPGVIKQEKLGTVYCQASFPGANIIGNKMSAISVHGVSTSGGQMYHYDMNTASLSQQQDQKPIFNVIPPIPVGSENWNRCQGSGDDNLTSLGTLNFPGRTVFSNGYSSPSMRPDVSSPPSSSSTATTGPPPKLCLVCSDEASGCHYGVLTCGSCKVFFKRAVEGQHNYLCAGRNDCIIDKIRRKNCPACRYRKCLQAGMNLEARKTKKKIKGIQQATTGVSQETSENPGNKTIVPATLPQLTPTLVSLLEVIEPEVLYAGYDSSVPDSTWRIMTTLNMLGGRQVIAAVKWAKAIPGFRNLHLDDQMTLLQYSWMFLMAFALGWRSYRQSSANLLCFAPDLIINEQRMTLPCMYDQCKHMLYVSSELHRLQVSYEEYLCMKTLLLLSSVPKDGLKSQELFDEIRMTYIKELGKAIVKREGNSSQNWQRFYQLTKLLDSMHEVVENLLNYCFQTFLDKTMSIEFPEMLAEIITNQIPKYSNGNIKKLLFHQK

[5] = target: Glucocorticoid receptor (Homo sapiens) (UniProt P04150); test: GR-EFC Redistribution (AID 451; calls by dose curve; also: potency is read from the fitted curve at half-maximal effect); settings: CHO-K1 GR-EFC translocation, beta-gal luminescence, 2 h
Summary of the method: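 CHO-K1 cells expressing nuclear EA and GR-ED fragments of b-gal; compounds titrated up to 46 uM final, 2 h at 37 C. GR nuclear translocation read as complemented b-gal luminescence after 1 h RT detection.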

[6] = target: Mitogen-activated protein kinase 10 (Mus musculus) (UniProt Q61831); test: JNK3 AlphaScreen Assay (AID 530);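 also: kinase came from lysate of stimulated human HepG2 cells; signal reports phosphorylation of biotinylated GST-cJun 1-79 at Ser73 with 10 µM ATP; % is scaled to controls: 0 for no effect and ±100 for the full control effect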
Summary of the method: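 qHTS format: compounds tested as titrations against IL-1beta/TNF-alpha-activated HepG2 lysate JNK3 with biotin-GST-cJun substrate and 10 uM ATP at room temperature. Loss of anti-phospho-cJun AlphaScreen signal indicates inhibition.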

[7] = target: 3',5'-cyclic-AMP phosphodiesterase 4B (Homo sapiens) (UniProt Q07343); test: qHTS Assay for Inhibitors of PDE-IV (AID 607; active = well fitted activation curve with a large enough effect in the main read-out, with a control signal flat, not every such curve was filed as active; also: % of control where 0% means no effect)
Sequence of 3',5'-cyclic-AMP phosphodiesterase 4B (Homo sapiens) (Q07343 whole entry, looked up): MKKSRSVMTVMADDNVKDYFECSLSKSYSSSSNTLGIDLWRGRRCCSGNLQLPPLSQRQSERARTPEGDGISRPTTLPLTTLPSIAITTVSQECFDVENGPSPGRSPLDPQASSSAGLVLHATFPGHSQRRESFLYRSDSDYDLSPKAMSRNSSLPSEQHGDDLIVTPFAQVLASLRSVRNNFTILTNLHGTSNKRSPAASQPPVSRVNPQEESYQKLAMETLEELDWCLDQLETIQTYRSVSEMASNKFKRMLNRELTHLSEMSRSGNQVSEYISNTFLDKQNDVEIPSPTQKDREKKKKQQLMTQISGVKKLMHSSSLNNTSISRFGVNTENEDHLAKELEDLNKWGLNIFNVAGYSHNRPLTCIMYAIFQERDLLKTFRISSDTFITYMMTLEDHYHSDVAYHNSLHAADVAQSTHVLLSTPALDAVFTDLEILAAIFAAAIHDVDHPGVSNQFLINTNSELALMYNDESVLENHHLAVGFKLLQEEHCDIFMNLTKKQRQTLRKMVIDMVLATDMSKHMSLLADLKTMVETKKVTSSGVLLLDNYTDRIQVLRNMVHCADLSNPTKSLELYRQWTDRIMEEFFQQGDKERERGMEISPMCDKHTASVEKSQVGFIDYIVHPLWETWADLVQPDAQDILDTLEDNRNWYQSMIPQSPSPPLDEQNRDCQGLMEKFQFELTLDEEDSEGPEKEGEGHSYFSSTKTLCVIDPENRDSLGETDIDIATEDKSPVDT
Summary of the method: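 Cell-based read-out of cAMP via a modified cyclic nucleotide-gated channel and membrane potential dye (535/590 nm) in HEK293 cells expressing PDE4 endogenously. Compounds tested up to 22.9 uM final; 100 uM RO 20-1724 reference.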

CC1(C)NCCN2C(=O)CSC21 (centres undefined)
inactive: activity change, negative = inhibition [1] 17.6% | activity change, negative = inhibition [2] 0.762% | outcome [3] | Potency [4] > 20.6 µM

CCCCNC(=O)Nc1ccc(C(O)(C(=O)OC)C(F)(F)F)cc1 (centres undefined)
inactive: activity change, negative = inhibition [1] -12.1% | activity change, negative = inhibition [2] 26.8% | outcome [3] | Potency [4] > 20.6 µM

O=c1c(C=NCCN2CCNCC2)c(O)n(C2CCCCC2)c(=O)n1C1CCCCC1
inactive: activity change, negative = inhibition [1] 4.2% | activity change, negative = inhibition [2] 18.3% | outcome [3] | Potency [4] > 20.6 µM

CCCCSP1(=S)NCCCN1
inactive: activity change, negative = inhibition [1] -7.63% | activity change, negative = inhibition [2] -2.25% | outcome [3] | Potency [4] > 20.6 µM

CCCCCCn1c(O)c(C=NCCN2CCCCC2)c(=O)[nH]c1=O
inactive: activity change, negative = inhibition [1] 10.2% | activity change, negative = inhibition [2] 4.87% | outcome [3] | Potency [4] > 20.6 µM

CCCc1nc2ccccc2c(=O)n1-c1ccccc1OC
inactive: activity change, negative = inhibition [1] -13.4% | activity change, negative = inhibition [2] 1.18% | outcome [3] | Potency [4] > 20.6 µM

O=C(c1ccco1)C12CN3CN(CN(C3)C1)C2
inactive: activity change, negative = inhibition [1] 4.87% | activity change, negative = inhibition [2] -11.2% | outcome [3] | Potency [4] > 20.6 µM

CN1C[C@@H](CNC(=O)OCc2ccccc2)C[C@H]2c3cccc4c3c(cn4C)C[C@@H]21
inactive: activity change, negative = inhibition [1] 29.6% [at 38 µM] | activity change, negative = inhibition [2] 0.446% [at 38 µM] | outcome [3] | Potency [4] > 46 µM | Potency [5] > 46 µM | outcome [6]

C=CCC1(CN2CCCCCC2=O)C(=O)NC(=O)NC1=O
inactive: activity change, negative = inhibition [1] 1.22% | activity change, negative = inhibition [2] 2.02% | outcome [3] | Potency [4] > 20.6 µM

NC(=NCCC[C@@H](N)C(=O)O)N[N+](=O)[O-]
inactive: activity change, negative = inhibition [1] 2.85% [at 38 µM] | activity change, negative = inhibition [2] 2.93% [at 38 µM] | outcome [3] | Potency [4] > 46 µM | Potency [5] > 46 µM | outcome [6] | outcome [7]

O=c1[nH]c(=O)n(C2CCCCC2)c(O)c1C=NCCCn1ccnc1
inactive: activity change, negative = inhibition [1] 0.159% | activity change, negative = inhibition [2] -4.42% | outcome [3] | Potency [4] > 20.6 µM

CCCCc1nc2ccccc2c(=O)n1-c1ccccc1O
inactive: activity change, negative = inhibition [1] -4.36% | activity change, negative = inhibition [2] -4.7% | outcome [3] | Potency [4] > 20.6 µM

O=c1[nH]c(=O)n(CCc2ccccc2)c(O)c1C=NCCCn1ccnc1
inactive: activity change, negative = inhibition [1] -11% | activity change, negative = inhibition [2] -27.5% | outcome [3] | Potency [4] > 20.6 µM

CCCN(CC#CCO)CCC
inactive: activity change, negative = inhibition [1] -3.1% | activity change, negative = inhibition [2] 3.75% | outcome [3] | Potency [4] > 20.6 µM

C[C@H]1CCCC(=O)CCCCCc2cc(O)cc(O)c2C(=O)O1
inactive: activity change, negative = inhibition [1] -29.6% | activity change, negative = inhibition [2] 22.4% | outcome [3] | Potency [4] > 20.6 µM

Cc1ccc2c(c1)[C@@H]1CN(C)CC[C@@H]1N2C(=O)Nc1cccc(C(F)(F)F)c1
inactive: activity change, negative = inhibition [1] 28.8% | activity change, negative = inhibition [2] -12.5% | outcome [3] | Potency [4] > 20.6 µM

COc1ccc(-n2c(SC)nc3ccccc3c2=O)cc1
inactive: activity change, negative = inhibition [1] 0.0474% | activity change, negative = inhibition [2] 12.3% | outcome [3] | Potency [4] > 20.6 µM

OCCOCC#CCN1CCOCC1
inactive: activity change, negative = inhibition [1] 12.1% | activity change, negative = inhibition [2] -4.14% | outcome [3] | Potency [4] > 20.6 µM

COCCOC(=O)c1c(N)n(Cc2ccco2)c2nc3ccccc3nc12
inactive: activity change, negative = inhibition [1] -12.5% | activity change, negative = inhibition [2] 16.1% | outcome [3] | Potency [4] > 20.6 µM

CCOc1ccc(Cc2c(O)[nH]c(=O)[nH]c2=O)cc1
inactive: activity change, negative = inhibition [1] -3.54% | activity change, negative = inhibition [2] 3.49% | outcome [3] | Potency [4] > 20.6 µM

COc1ccc(C2SCC(=O)Nc3c2c(=O)[nH]n3C2CCCCC2)cc1 (centres undefined)
inactive: activity change, negative = inhibition [1] -14.7% | activity change, negative = inhibition [2] 0.11% | outcome [3] | Potency [4] > 20.6 µM

COC(=O)C(O)(c1c[nH]c2ccccc12)C(F)(F)F (centres undefined)
inactive: activity change, negative = inhibition [1] -14.1% | activity change, negative = inhibition [2] -8.45% | outcome [3] | Potency [4] > 20.6 µM

CCOC(=O)c1cc(C)n(CCc2cnc[nH]2)c1C
inactive: activity change, negative = inhibition [1] 3.65% | outcome [3] | Potency [4] > 20.6 µM

Cc1c(N=Cc2c(O)n(Cc3ccco3)c(=O)[nH]c2=O)c(=O)n(-c2ccccc2)n1C
inactive: activity change, negative = inhibition [1] -3.26% | outcome [3] | Potency [4] > 20.6 µM
